Measurements as given in PubChem BioAssay.
Unmarked numbers belong to inactive results. Calls of active or inactive are those of the source. Unless noted, no stated cut-off is given here; in the data, active means inhibition above about 44%; inactive means the rest.

Experiments:
[1] = target: Nuclear receptor coactivator 1 (Homo sapiens) (UniProt Q15788); test: SRC1 coactivator transcriptional activity inhibitors, confirmation, cell-based, luminescence, quadruplicate (AID 588820;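 active means mean inhibition above 46.68%, the untreated control wells mean plus 3 SD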;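 further: 0% = DMSO wells and 100% = gossypol 36 µM treated wells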); conditions: HEK293 GAL4-SRC1 luciferase reporter, at 3.6 µM, active compounds read high
Chain of Nuclear receptor coactivator 1 (Homo sapiens) (Q15788 whole entry, looked up, the tested form may be a part): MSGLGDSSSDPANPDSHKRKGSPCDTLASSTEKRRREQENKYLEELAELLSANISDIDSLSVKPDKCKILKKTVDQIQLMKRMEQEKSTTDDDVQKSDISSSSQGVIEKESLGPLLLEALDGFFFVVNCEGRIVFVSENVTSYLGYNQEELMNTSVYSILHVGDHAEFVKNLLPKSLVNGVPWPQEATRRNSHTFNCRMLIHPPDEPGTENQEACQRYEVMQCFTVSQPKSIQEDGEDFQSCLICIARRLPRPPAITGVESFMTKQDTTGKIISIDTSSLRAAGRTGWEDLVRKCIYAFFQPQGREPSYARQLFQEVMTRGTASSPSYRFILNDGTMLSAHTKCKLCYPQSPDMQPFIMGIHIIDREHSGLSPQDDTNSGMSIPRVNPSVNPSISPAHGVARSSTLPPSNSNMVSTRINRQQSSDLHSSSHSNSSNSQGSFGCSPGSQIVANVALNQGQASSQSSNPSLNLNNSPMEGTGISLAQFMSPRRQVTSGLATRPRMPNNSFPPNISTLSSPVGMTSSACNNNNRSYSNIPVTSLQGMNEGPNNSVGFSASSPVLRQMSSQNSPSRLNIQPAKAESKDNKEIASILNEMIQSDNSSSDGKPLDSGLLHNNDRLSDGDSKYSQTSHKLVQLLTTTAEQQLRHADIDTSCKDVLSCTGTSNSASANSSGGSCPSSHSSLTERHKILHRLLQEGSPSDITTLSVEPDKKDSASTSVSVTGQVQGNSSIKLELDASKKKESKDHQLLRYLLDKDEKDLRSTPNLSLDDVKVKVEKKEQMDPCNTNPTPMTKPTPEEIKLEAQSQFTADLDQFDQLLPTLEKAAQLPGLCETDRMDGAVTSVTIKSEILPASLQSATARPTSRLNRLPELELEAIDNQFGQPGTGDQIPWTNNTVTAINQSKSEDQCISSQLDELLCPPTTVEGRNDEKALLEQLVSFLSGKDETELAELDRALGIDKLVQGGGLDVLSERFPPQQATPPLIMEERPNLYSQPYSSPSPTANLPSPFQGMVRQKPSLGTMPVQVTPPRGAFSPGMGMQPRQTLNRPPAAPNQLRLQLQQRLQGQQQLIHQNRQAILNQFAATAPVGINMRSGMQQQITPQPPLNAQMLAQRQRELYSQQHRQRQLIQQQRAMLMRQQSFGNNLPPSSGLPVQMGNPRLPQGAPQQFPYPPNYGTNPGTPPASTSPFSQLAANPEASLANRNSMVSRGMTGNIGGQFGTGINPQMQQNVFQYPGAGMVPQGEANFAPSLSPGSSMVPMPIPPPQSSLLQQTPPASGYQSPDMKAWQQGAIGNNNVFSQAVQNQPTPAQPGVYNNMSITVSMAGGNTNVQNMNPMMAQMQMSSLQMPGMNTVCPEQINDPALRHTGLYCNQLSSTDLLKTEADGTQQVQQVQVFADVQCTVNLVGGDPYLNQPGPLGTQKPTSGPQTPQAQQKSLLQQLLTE

[2] = VP16 transactivation inhibitors, counter-screen for SRC1 inhibitor project, cell-based, luminescence, high throughput (AID 588824; in the data active means inhibition above about 25%); conditions: cell-based VP16 transactivation luciferase luminescence; at 3.6 µM; active compounds read high
[3] = StAR promoter reporter inhibitors, counter-screen for LRH-1 inverse agonist project, cell-based, luminescence, high throughput (AID 651611; in the data active means inhibition above about 28%); conditions: StAR promoter luciferase reporter counterscreen, at 3.6 µM, active compounds read high
[4] = target: Nuclear receptor subfamily 5 group A member 2 (Homo sapiens) (UniProt O00482); test: LRH-1 (NR5A2) inverse agonists, retest, confirmation, cell-based, luminescence (AID 651613; in the data active means inhibition above about 42%;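 further: HEK293T cells co-transfected with LRH-1 and StAR promoter luciferase reporter; 0% = vehicle wells and 100% = parental cells lacking receptor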); conditions: cell-based LRH-1 luciferase reporter, inverse agonism; at 3.6 µM; active compounds read high
Chain of Nuclear receptor subfamily 5 group A member 2 (Homo sapiens) (O00482 whole entry, looked up): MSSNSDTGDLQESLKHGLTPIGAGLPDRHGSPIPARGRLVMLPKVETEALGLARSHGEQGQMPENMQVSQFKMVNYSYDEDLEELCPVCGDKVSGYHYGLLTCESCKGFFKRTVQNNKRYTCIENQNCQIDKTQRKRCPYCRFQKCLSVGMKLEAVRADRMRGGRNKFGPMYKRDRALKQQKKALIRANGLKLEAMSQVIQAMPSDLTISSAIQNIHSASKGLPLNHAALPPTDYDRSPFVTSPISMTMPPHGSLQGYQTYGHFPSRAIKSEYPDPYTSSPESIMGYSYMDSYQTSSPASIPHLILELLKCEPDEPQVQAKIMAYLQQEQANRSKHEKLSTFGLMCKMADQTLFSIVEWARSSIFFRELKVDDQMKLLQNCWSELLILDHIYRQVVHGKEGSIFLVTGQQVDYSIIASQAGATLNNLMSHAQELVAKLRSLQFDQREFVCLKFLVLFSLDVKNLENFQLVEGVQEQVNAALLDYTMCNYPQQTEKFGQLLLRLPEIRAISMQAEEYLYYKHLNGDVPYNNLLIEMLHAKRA

[5] = target: Steroidogenic factor 1 (Homo sapiens) (UniProt Q13285); test: SF1 (NR5A1) inverse agonists, counter-screen for LRH-1 inverse agonist project, cell-based, luminescence, high throughput (AID 651614); conditions: cell-based SF1 luciferase reporter, at 3.6 µM, active compounds read high;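 further: cells cotransfected with StAR promoter reporter and SF1 expression vector; 0% = vehicle on cells with receptor and 100% = vehicle on cells lacking receptor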
Chain of Steroidogenic factor 1 (Homo sapiens) (Q13285 whole entry, looked up, the tested form may be a part): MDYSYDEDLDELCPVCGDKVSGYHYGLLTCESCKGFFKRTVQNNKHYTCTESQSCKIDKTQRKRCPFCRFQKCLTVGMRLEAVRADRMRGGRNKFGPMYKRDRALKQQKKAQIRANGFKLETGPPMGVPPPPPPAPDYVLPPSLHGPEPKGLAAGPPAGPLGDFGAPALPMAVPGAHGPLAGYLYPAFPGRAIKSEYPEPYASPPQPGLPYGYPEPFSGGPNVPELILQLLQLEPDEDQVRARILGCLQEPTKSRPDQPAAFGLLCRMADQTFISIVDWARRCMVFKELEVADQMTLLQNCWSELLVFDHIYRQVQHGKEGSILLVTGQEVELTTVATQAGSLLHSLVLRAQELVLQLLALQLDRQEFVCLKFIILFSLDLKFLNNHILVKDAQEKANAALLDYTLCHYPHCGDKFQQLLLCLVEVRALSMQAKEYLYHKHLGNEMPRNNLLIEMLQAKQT

[6] = VP16 transactivation reporter inhibitors, counter-screen for LRH-1 inverse agonist project, cell-based, luminescence, high throughput (AID 651615; in the data active means inhibition above about 33%); conditions: Gal4-VP16 luciferase reporter cells, at 3.6 µM, active compounds read high

SMILES | inhibition [1] [%] | inhibition [2] | inhibition [3] | inhibition [4] | inhibition [5] | inhibition [6]
Cc1cc2[nH]c3c(c[n+](C)c4ccccc34)c2cc1C | 20.9 | 47.8% (active) | 41.7% (active) | 100% (active) | 66.4% (active) | 84.2% (active)
Cc1ccc(/C=C2/CNC/C(=C/c3ccc(C)cc3)C2=O)cc1 | -19.2 | 43.8% (active) | 47% (active) | 79.3% (active) | 64.9% (active) | 80.2% (active)
CC1(C)CC(N2CCCC2)=CC(=[N+]2CCCCC2)C1 | -1.69 | 31% (active) | 21.4% | 64.8% (active) | 54.3% (active) | 52.5% (active)
COc1ccc(C(=O)NCCN(C)C)c2nc3ccccc3cc12 | 20.7 | 39.4% (active) | 63.9% (active) | 77.7% (active) | 60% (active) | 65.3% (active)
CC(=NNC(=S)N1CCCCC1)c1ccccn1 | 36.5 | 61.5% (active) | 70.5% (active) | 95.3% (active) | 82.2% (active) | 52.6% (active)
CN(C)CCN1C(=O)c2cccc3cc([N+](=O)[O-])cc(c23)C1=O | -146 | 47.5% (active) | 67% (active) | 96.7% (active) | 84.4% (active) | 68.2% (active)
CCCCn1c2c(c(=N)c3c1CCC3)CCC2 | 4.17 | 33.1% (active) | 26.5% | 80.5% (active) | 61.9% (active) | 61% (active)
COc1ccc(NC(=O)C2Cc3c(-c4cccc(C(C)=O)c4)ccnc3O2)cc1OC (configuration not stated) | -17.4 | 19.6% | 44% (active) | 59% (active) | 72% (active) | 48.8% (active)
O=C1c2cccc3cc([N+](=O)[O-])cc(c23)C(=O)N1CCN1CCCC1 | -86.9 | 42.6% (active) | 13.3% | 91.6% (active) | 68.6% (active) | 64.2% (active)
Brc1ccc2c(c1)-c1ccccc1C1=NCCN12 | -49.1 | 40.9% (active) | 39% (active) | 104% (active) | 75.8% (active) | 71.6% (active)
CCCCCCCCNc1ncnc2ccccc12 | -40.4 | 29.4% (active) | 22.2% | 63.7% (active) | 56.2% (active) | 63.4% (active)
CCN(CC)CCn1nc2c3c(cccc3c1=O)-c1ccccc1-2 | 28.6 | 54.7% (active) | 54.2% (active) | 84.5% (active) | 80.1% (active) | 79.5% (active)
